Assay outcomes (PubChem BioAssay)
TRPML1 agonist: activates the human TRPML1 channel | Q9GZU1 | TRPML1-expressing cells, Ca2+ dye fluorescence, FDSS | activation, % (test concentration not listed) | 410,000 compounds, 0.12% hits | AID 624414; in the data active = activation above about 50%; inconclusive = mostly about 30% to 49%; also: 0% is about no effect
Target sequence (Q9GZU1 whole entry, looked up): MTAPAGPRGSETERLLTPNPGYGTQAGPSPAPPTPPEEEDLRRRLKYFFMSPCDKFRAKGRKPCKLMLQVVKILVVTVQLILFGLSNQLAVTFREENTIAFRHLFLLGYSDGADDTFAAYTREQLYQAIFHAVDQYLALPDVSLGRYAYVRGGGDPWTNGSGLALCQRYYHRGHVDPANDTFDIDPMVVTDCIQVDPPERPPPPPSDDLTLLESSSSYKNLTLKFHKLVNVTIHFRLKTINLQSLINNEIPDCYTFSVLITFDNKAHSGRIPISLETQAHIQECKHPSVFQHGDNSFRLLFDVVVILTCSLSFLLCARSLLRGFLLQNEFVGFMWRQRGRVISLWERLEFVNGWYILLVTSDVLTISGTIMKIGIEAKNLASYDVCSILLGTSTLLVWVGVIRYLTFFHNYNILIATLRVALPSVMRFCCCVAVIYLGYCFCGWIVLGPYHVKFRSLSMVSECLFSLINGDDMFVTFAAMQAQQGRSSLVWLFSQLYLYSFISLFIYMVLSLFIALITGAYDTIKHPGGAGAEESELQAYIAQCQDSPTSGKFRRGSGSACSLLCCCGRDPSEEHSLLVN
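Calcium fluorescence on an FDSS kinetic reader gave the read-out. Tet-induced TRPML1-DL cells were plated overnight, dye-loaded (Ca8 with quencher, 45-90 min, room temperature, dark), then read 110 s after compound addition, and again 110 s after 4uM final 54-4 (EC80).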
PTAP TSG101 blk: blocks PTAP/TSG101 interaction to inhibit HIV-1 budding | Q99816 | Fluorescence polarization, FITC-PTAP peptide / Tsg101 binding | Potency, µM (series often up to 115 µM), for the others: at the top dose activity change, negative = inhibition, most hits filed as inhibitors | 340,000 tested, under 10 active | AID 493005; active = well fitted inhibition curve with a large enough effect in the main read-out, with a control signal flat, not every such curve was filed as active; inconclusive = small, poorly fitted or top-dose-only effect, or effect the other way, or a change in a side signal; inactive = no such curve, though single readings can be large or run the other way; also: potency is read from the fitted curve at half-maximal effect; % of control where 0% means no effect
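Tsg101 binding domain (10 uM final) was mixed with compound and a FITC-labeled PTAP peptide (50 nM final) in HEPES pH 7.5 buffer with NaCl, Tween 20, EDTA and TCEP; fluorescence polarization was read after 20 min at r.t.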
KCNH2 3.1 block: blocks the human KCNH2 3.1 channel isoform. U2OS KCNH2 3.1, thallium flux FluxOr; stronger effect = lower value. activity change, % (tested at about 1.8 µM). 340,000 compounds, 0.95% hits. AID 720553;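 active = maximum activity change below -70%; inconclusive = maximum activity change from -70% to -50%; inactive = maximum activity change above -50%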;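 also: thallium influx rate constant from kinetic fluorescence after stimulation buffer; % is scaled to controls: 0 for no effect and ±100 for the full control effect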
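Normalized rate constant (relative to positive and negative DMSO controls) derived from a 2 min kinetic fluorescence read after stimulation; U2OS cells expressing the 3.1 isoform via virus at 1.77 x 10^8 /mL.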
KCNH2 WT inh: inhibitors of human wildtype KCNH2 potassium channel; U2OS, BacMam KCNH2, thallium flux FluxOr; stronger effect = lower value; activity change, % at 1.84 µM; 340,000 compounds, 0.37% hits;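 active = maximum activity change below -70%; inconclusive = maximum activity change between -70% and -50%; inactive = maximum activity change above -50%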; also: % is scaled to controls: 0 for no effect and ±100 for the full control effect
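U2OS cells were transduced with wild-type KCNH2 virus (2.03 x 10^8 / mL) for 4 h at room temperature, then cultured overnight at 37 C. Thallium flux was read with FluxOr dye. Rate constants were normalized to DMSO controls.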
GRP78 ERSR act: ER stress response induction in glioma. Potency, µM, for the others: at the top dose activation, most hits filed as activators. U87-MG GRP78 promoter luciferase reporter, 16 h. AID 602332. 420,000 compounds, 0.02% hits; active = well fitted activation curve with a large enough effect; inconclusive = small, poorly fitted or top-dose-only effect; inactive = no such curve, though single readings can be large or run the other way; also: potency is read from the fitted curve at half-maximal effect; series mostly up to about 76 µM; % of control where 0% means no effect; nearly all actives have a fitted effect of over 35% in size
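Stably transfected U87-MG glioma cells carrying a GRP78-based luciferase sensor; 16 h compound incubation. Luminescence end-point read 10 min after Bright-Glo addition at room temperature.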
TRPML1 blocker: inhibitors of human TRPML1 channel | AID 624415 | TRPML1-inducible cells, Ca2+ dye fluorescence, FDSS; stronger effect = lower value; inhibition of EC80 agonist-evoked calcium signal | activity change, negative = inhibition, % (no concentration beside the values) | 390,000 compounds, 0.02% hits | Q9GZU1; in the data active = activity change below about -50%; inconclusive = between about -30% and that limit;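 also: stimulus is agonist 54-4 at its EC80 concentration; % is scaled to controls: 0 for no effect and ±100 for the full control effect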
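Tet-induced TRPML1-DL cells loaded with Ca8 no-wash calcium dye were read kinetically on FDSS. Compound addition was followed by EC80 agonist 54-4 (4 uM final); inhibition was read over 110 s.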
The depositor's hits bear a star; ? = inconclusive; nt = no result given. Most compounds without a hit are left out; they make up all but 1% or so of the library.

SMILES	TRPML1 agonist	PTAP TSG101 blk	KCNH2 3.1 block	KCNH2 WT inh	GRP78 ERSR act	TRPML1 blocker
Cc1c(N)nc([C@@H](CC(N)=O)NC[C@H](N)C(N)=O)nc1C(=O)N[C@H](C(=O)N[C@@H](C)[C@@H](O)[C@@H](C)C(=O)N[C@H](C(=O)NCCc1nc(-c2nc(C(=O)NCCCN[C@H](C)c3ccccc3)cs2)cs1)[C@H](C)O)[C@@H](O[C@H]1O[C@@H](CO)[C@H](O)[C@@H](O)[C@H]1O[C@H]1O[C@@H](CO)[C@@H](O)[C@H](OC(N)=O)[C@H]1O)c1cnc[nH]1	nt	nt	nt	nt	-2%	nt
C=CCn1c(-c2csc(-c3ccccc3)n2)n[nH]c1=S	1	-1%	1	6	3%	10
COc1ccc(C(=O)C2CCCN(Cc3cn(C)nc3-c3ccccc3)C2)cc1F (stereo not drawn)	0	6%	-71*	21	-6%	-8
COc1ccccc1-n1cc(C(=O)NCCN2Cc3ccccc3OC(c3ccsc3)C2)cn1 (stereo not drawn)	nt	nt	nt	nt	2%	nt
Cc1c(C(=O)Nc2cccc(Cl)c2)c2ccccn2c1CCc1ccncc1	1	-2%	-74*	0	6%	87
Cc1ccc(-n2cc(CN3CCC(CO)(Cc4cccc(C(F)(F)F)c4)CC3)cn2)cc1	1	-5%	-99*	-84*	-15%	25
NC(=Nc1ccc(Cl)cc1)c1ccccc1	65*	2%	8	-5	4%	-5
COc1ccc(OC)c(CN2CCC(CO)(CCOc3ccccc3)CC2)c1	0	0%	-75*	69	-2%	2
CCC(C)NC(=O)c1ccc2nc(Cc3ccc(OC)cc3)oc2c1 (stereo not drawn)	0	0%	8	-7	4%	21
O=C(CNC(=S)N(CCCN1CCOCC1)Cc1cccs1)NCc1ccc(Cl)cc1	1	-5%	-83*	-84*	2%	-7
CCc1noc(C)c1C(=O)N1CCOc2ccc(CN3CCN(c4ccccn4)CC3)cc2C1	nt	nt	nt	nt	-6%	nt
O=C1[C@H](Cc2ccccc2)NC/C=C\C[C@H](c2ccco2)N1Cc1ccccc1	2	nt	nt	nt	-3%	nt
Oc1cccc(-c2c3nc(c(-c4cccc(O)c4)c4ccc([nH]4)c(-c4cccc(O)c4)c4nc(c(-c5cccc(O)c5)c5ccc2[nH]5)CC4)C=C3)c1	nt	nt	nt	nt	-6%	nt
CCC(Sc1nc2ccccc2[nH]1)C(=O)Nc1cc(C)on1 (stereo not drawn)	0	-3%	8	1	0%	-7
O=C(O)c1ccccc1-c1c2cc(I)c(=O)c(I)c-2oc2c(I)c(O)c(I)cc12	177*	?	-11	-11	-4%	-90*
COc1ccc(/C=N/N2CCN(Cc3ccccc3)CC2)cc1	nt	-7%	23	6	1%	nt
Cc1ccc(C(=O)Nc2cccc(-c3nc(CNC(=O)c4cccc(C)c4C)c(C)o3)c2)s1	nt	nt	nt	nt	-6%	nt
CCN(CC)CCC(c1ccc(N(C)C)cc1)c1c(OC)cc(OC)c2c(-c3ccccc3)cc(=O)oc12 (stereo not drawn)	0	-2%	-112*	2	-6%	10
CCOc1ccc(NC(=O)Nc2cnccn2)cc1	0	0%	14	-7	4%	21
CC[C@H](c1ccccc1)c1noc(CCN(CC)CC)n1	nt	nt	nt	nt	-4%	nt
Cc1cnc(C)c(-c2cccc3c2OC(CNC(=O)C2(c4ccc(Cl)cc4)CC2)C3)n1 (stereo not drawn)	nt	nt	nt	nt	-1%	nt
Cc1cccc(-n2cc(-c3ccc([N+](=O)[O-])cc3)[nH]c2=S)c1	1	0%	?	-70*	0%	-5
COc1cc(N(C)C)c(OC)cc1/C=C1\Cc2ccccc2C1=O	78*	nt	nt	nt	-1%	nt
Cc1cccn2cc(COc3ccc(-c4ccccc4)cc3)nc12	0	-3%	-101*	4	10%	-12
CCOc1ccc(S(=O)(=O)N2CCN(S(=O)(=O)c3ccc(C(C)=O)cc3)CC2)cc1	0	1%	25	9	-6%	-9
SMILES	TRPML1 agonist	PTAP TSG101 blk	KCNH2 3.1 block	KCNH2 WT inh	GRP78 ERSR act	TRPML1 blocker
O=C(NCC1(N2CCOCC2)CCCC1)c1cnn(-c2ncc3c(n2)-c2ccccc2CC3)c1C1CC1	nt	nt	nt	nt	-3%	nt
CCOc1ccc(NCc2cccn2-c2nnc(N3CCC(C(=O)NCCCN4C(C)CCCC4C)CC3)s2)cc1 (stereo not drawn)	-1	-2%	13	-228*	-6%	-3
O=C(CSc1nncn1-c1ccccc1F)NC1CCCCC1	0	-4%	-118*	-3	5%	79
COc1cc(/C=C(\C#N)C(=O)Nc2cccc(C(=O)O)c2)ccc1OCc1ccc(Cl)cc1	2	-4%	-12	-92*	-7%	62
COc1ccc(/C=N/NC(=O)c2ccccc2F)cc1CN1CCN(c2ccc(F)cc2)CC1	0	-4%	-105*	?	1%	-3
COCc1c(C(=O)NC2CCCC2)cnn1-c1nccc(-c2cc(C)sc2C)n1	nt	nt	nt	nt	5%	nt
Cc1cc(CN2CCCC(CNC(=O)c3ccc(F)cc3)C2)cc(C)c1O (stereo not drawn)	0	-6%	-2	40	-5%	-3
Cc1ccccc1CC(=O)NC1CCCCCC1	1	-1%	-14	3	-3%	-54*
COc1ccc(CSC(=N)N)cc1[N+](=O)[O-]	0	-9%	-20	15	-5%	-4
O=C(c1cccc(N2CCCC2=O)c1)N1CCC(Oc2cccc(CN3CCN(c4ccccn4)CC3)c2)CC1	nt	nt	nt	nt	-5%	nt
Cc1cc(C)nc(NS(=O)(=O)c2ccc(NS(=O)(=O)c3ccsc3)cc2)n1	0	-9%	-89*	3	4%	2
Cc1ccccc1NC(=O)COC(=O)C1C2CC3OC(=O)C1C3C2 (stereo not drawn)	1	-12%	-1	-254*	-6%	9
CO/N=C1/CC2(CC3CC(C/C=C(/C)CC(C)/C=C\C=C4\COC5C(O)C(C)=CC(C(=O)O3)C45O)O2)OC(/C(C)=C/C(C)C)C1C (stereo not drawn)	nt	nt	nt	nt	-11%	nt
Cc1c(-c2ccccc2)sc2nc[nH]c(=S)c12	0	-4%	-82*	-116*	1%	9
O=C(NC1CC2CCCC(C1)N2S(=O)(=O)c1ccccc1)c1ccccc1 (stereo not drawn)	1	0%	-4	18	-4%	-5
c1ccc2[nH]c(NCc3ccc4c(c3)OCO4)nc2c1	1	-7%	-11	-126*	-3%	-7
CCN1CCN(C(c2ccc(OC)cc2)C(O)C(=O)c2c[nH]c3ccccc23)CC1 (stereo not drawn)	-1	-6%	-99*	-104*	0%	6
